# Measurements from PubChem BioAssay (NCATS).
# Inconclusive results are not listed. Active and inactive are the calls of the source. Unless noted, the rule behind the calls is not given here.
# Key:
# [1] = qHTS profiling of the MIPE4 collection as inhibitors of Plasmodium falciparum (3D7) proliferation (AID 743344);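 note: scaled between DMSO vehicle wells and 0.29 µM artemisinin as full inhibition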; conditions: P. falciparum 3D7 in erythrocytes, SYBR Green DNA fluorescence, 72 h; at 28.5 µM unless noted
# Outline: (§1)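 Erythrocytes infected with P. falciparum (0.3% parasitemia, 2.5% hematocrit) incubated with compounds 72 h at 37 C, 5% CO2. Lysis with saponin/Triton buffer containing SYBR Green I, overnight at room temperature in the dark; DNA fluorescence (485/535 nm) normalised to 0.29 uM artemisinin and DMSO.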
# [2] = qHTS profiling of the MIPE4 collection as inhibitors of Plasmodium falciparum (DD2) proliferation (AID 743345); conditions: P. falciparum Dd2 in erythrocytes, SYBR Green DNA, 72 h; at 28.5 µM unless noted
# Outline: as §1
# [3] = qHTS profiling of the MIPE4 collection as inhibitors of Plasmodium falciparum (DD2) proliferation (Rep 2) (AID 743346); conditions: P. falciparum Dd2 in erythrocytes, SYBR Green DNA, 72 h; at 28.5 µM unless noted
# Outline: as §1
# [4] = qHTS profiling of the MIPE4 collection as inhibitors of Plasmodium falciparum (HB3) proliferation (AID 743347);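 note: plate controls were DMSO vehicle wells for no effect and artemisinin wells for full effect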; conditions: P. falciparum HB3 in erythrocytes, SYBR Green DNA, 72 h; at 28.5 µM unless noted
# Outline: as §1
# [5] = High-throughput drug toxicity screening in the BPDCN cell line Gen2.2 (AID 1224824); conditions: Gen2.2 BPDCN cells; at 45.8 µM (top of the series) unless noted
# Outline: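 Readout is ATP luminescence from Gen2.2 cells after two days of drug exposure in serum-containing medium at 37 °C. Values express percent activity, with vehicle defining full signal and 9.2 uM bortezomib defining zero.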
# [6] = High-throughput drug toxicity screening in the BPDCN cell line Cal-1 (AID 1224825); conditions: Cal-1 BPDCN cell viability, qHTS; at 45.8 µM (top of the series) unless noted
# Outline: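 500 Cal-1 cells/well, RPMI + glutamine + 10% FBS (phenol red-free); cpd added by pin tool; 48 h, 37C, 5% CO2; CTG 15 min RT, lumi read. Normalised: DMSO 100%, bortezomib 9.2 uM 0%.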
# [7] = qHTS assay for measurement of the activity of small molecule inhibitors on Zika virus induced Caspase-3 activity in human iPSC derived neural progenitor cells (hNPCs) (AID 1224857; active = well fitted curve in the direction sought with a large enough effect; an effect the other way counts as inactive or inconclusive; note: % of control where 0% means no effect; nearly all actives have a fitted effect of over 65% in size)
# Outline: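 hNPCs seeded 350 cells/well, cultured 16–20 h; compounds added 1 h before ZIKV (2 FFU/cell), 37 C 6 h. Caspase-Glo 3/7 luminescence after 30 min RT; % inhibition from induction scaled to uninfected (0%) and infected (100%) wells.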
# [8] = qHTS assay for measurement of the activity of small molecule inhibitors on Zika virus induced Caspase-3 activity in human astrocytoma cells (AID 1224859; active = well fitted curve in the direction sought with a large enough effect; an effect the other way counts as inactive or inconclusive;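 note: plate controls were ZIKV-infected untreated cells for no effect and uninfected cells for full effect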)
# Outline: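 Luminescence read-out (Caspase-Glo 3/7, 30 min RT) of caspase activity in SNB-19 cells infected 6 h with ZIKV, 2 FFU/cell, after 1 h compound pretreatment; % inhibition from induction normalised to uninfected (0%) and infected (100%) wells.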
# [9] = qHTS Screen of the MIPE 4.0 Collection Against Ewings Sarcoma (TC71) (AID 1259253; active = well fitted curve in the direction sought with a large enough effect; an effect the other way counts as inactive or inconclusive; note: potency is the fitted concentration of half-maximal effect; nearly all actives have a fitted effect of over 40% in size)
# Outline: (§2)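 After a 4 h attachment period in RPMI/5% FBS, cells were pin-dosed with test compounds; DMSO served as negative and 9.2 uM bortezomib (final) as positive control. Luminescent CellTiter-Glo signal at 48 h defined viability.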
# [10] = qHTS Screen of the MIPE 4.0 Collection Against Ewings Sarcoma (EW8) (AID 1259255; active = well fitted curve in the direction sought with a large enough effect; an effect the other way counts as inactive or inconclusive; note: nearly all actives have a fitted effect of over 35% in size; note: potency is the fitted concentration of half-maximal effect;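 for viability: 100% = DMSO-treated cells and 0% = medium-only wells without cells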)
# Outline: as §2
# [11] = qHTS Screen of the MIPE 4.0 Collection Against Ewings Sarcoma (TC32) (AID 1259256; active = well fitted curve in the direction sought with a large enough effect; an effect the other way counts as inactive or inconclusive; note: nearly all actives have a fitted effect of over 45% in size; note: potency is the fitted concentration of half-maximal effect)
# Outline: as §2
# [12] = qHTS Screen of the MIPE 4.0 Collection Against Ewings Sarcoma (RDES) (AID 1259252; active = well fitted curve in the direction sought with a large enough effect; an effect the other way counts as inactive or inconclusive; note: nearly all actives have a fitted effect of over 35% in size; note: potency is the fitted concentration of half-maximal effect)
# Outline: as §2
# [13] = qHTS profiling for inhibitors of Plasmodium falciparum (HB3) proliferation (AID 743324; active = well fitted curve in the direction sought with a large enough effect; an effect the other way counts as inactive or inconclusive;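 note: 100% = DMSO vehicle wells and 0% = artemisinin-treated control wells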); conditions: Plasmodium falciparum HB3 blood-stage proliferation; at 28.7 µM (top of the series) unless noted
# Outline: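 P. falciparum HB3 grown in erythrocytes (0.3% parasitemia, 2.5% hematocrit final) with compound for 72 h at 37 C, 5% CO2. Parasite DNA detected by SYBR Green after saponin/triton lysis overnight; normalized to 0.29 uM artemisinin and DMSO.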
# [14] = Identifying Small Molecule Inhibitors of Pancreatic Cancer Stem Cells (A2780, Spheroid) (AID 1259357; active = well fitted curve in the direction sought with a large enough effect; an effect the other way counts as inactive or inconclusive;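 note: compound exposure lasted 48 h before the ATP luminescence read; 100% = DMSO treated cells and 0% = wells without cells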); conditions: Potency: A2780 spheroid viability
# Outline: (§3)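 Monolayer and spheroid cultures are compared. Spheroids form over 14 days in stem cell medium on hydrogel-coated low-attachment plates, then are exposed to compound for 48 h before CellTiter-Glo luminescence.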
# [15] = Identifying Small Molecule Inhibitors of Pancreatic Cancer Stem Cells (SN12C, Spheroid) (AID 1259360; active = well fitted curve in the direction sought with a large enough effect; an effect the other way counts as inactive or inconclusive;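 note: 100% = DMSO-treated cells and 0% = wells without cells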); conditions: Potency: SN12C spheroid viability
# Outline: as §3
SMILES,"parasite growth, % of DMSO control [1]","parasite growth remaining, % of DMSO control (lower = more inhibition) [2]","parasite growth, % of control (lower = inhibition) [3]","growth, % of control [4]","cell viability, % of control (lower = more cytotoxic) [5]",viability (% of control) [6],Potency [7],Potency [8],Potency [9],Potency [10],Potency [11],Potency [12],"remaining proliferation (% of control), lower = more inhibition [13] [%]",Potency [14],Potency [15]
COc1cc([C@H]2Oc3cc([C@H]4Oc5cc(O)cc(O)c5C(=O)[C@H]4O)ccc3O[C@H]2CO)ccc1O,7.9%,18.5%,16.1%,12.9%,181%,85.4%,inactive,inactive,14.8 µM (active),9.35 µM (active),–,–,–,–,–
O=C(O)C1=CO[C@@H](O[C@@H]2O[C@H](CO)[C@H](O)[C@H](O)[C@H]2O)[C@@H]2C(CO)=CC[C@H]12,99.8%,96.1%,83.9%,103%,78.1%,23.1%,inactive,inactive,16.6 µM (active),inactive,inactive,–,–,–,–
Cc1ccc2c(c1)C(=O)[C@]1(O)CCN(c3ccccc3)C1=N2,70.4%,90.7%,–,76.8%,91%,34.3%,inactive,inactive,18.7 µM (active),18.7 µM (active),inactive,–,–,–,–
CC(C)c1c(C(=O)Nc2ccccc2)c(-c2ccccc2)c(-c2ccc(F)cc2)n1CC[C@H](O)C[C@@H](O)CC(=O)O,7.03%,82.2%,17.6%,–,41.5%,93.6%,inactive,inactive,14.8 µM (active),23.5 µM (active),3.72 µM (active),–,–,–,–
Cc1ccc(C2=Nc3ccc(Cl)cc3OC2)cc1,–,94.3%,26.5%,55.7%,73.9%,85%,inactive,inactive,4.69 µM (active),16.6 µM (active),–,–,–,–,–
N=C1SC(=Cc2ccc(-c3ccc4c(c3)C(=O)NC4=O)o2)C(=O)N1c1ccc(Br)cc1,9.09%,21.3%,30.9%,9.17%,13.7%,35.6%,inactive,inactive,20.9 µM (active),inactive,–,–,–,–,–
Cc1ccc(S(=O)(=O)Nc2nc3ccccc3nc2Nc2ccc3nsnc3c2)cc1,25.4% [at 9.64 µM],88% [at 9.64 µM],36% [at 9.64 µM],77.4% [at 9.64 µM],7.38% [at 23.2 µM],14.1% [at 23.2 µM],inactive,–,12.9 µM (active),–,16.2 µM (active),8.12 µM (active),–,–,–
CC(C)(OCc1nn(Cc2ccccc2)c2ccccc12)C(=O)O,95.1%,101%,96.9%,104%,148%,109%,inactive,inactive,7.43 µM (active),–,–,–,–,–,–
O=C1C(CCC(O)c2ccc(F)cc2)C(c2ccc(O)cc2)N1c1ccc(F)cc1 (configuration not stated),33.5%,77%,36.6%,33.2%,88.9%,93.3%,inactive,–,–,inactive,inactive,inactive,64.8,inactive,inactive
COc1cc2c(cc1Cc1cccc(Cl)c1F)c(=O)c(C(=O)O)cn2[C@H](CO)C(C)C,–,19%,16.6%,3.89%,19.1%,11%,inactive,–,20.9 µM (active),–,–,26.4 µM (active),–,–,–
CCOC(=O)c1c(CSc2ccccc2)n(C)c2cc(Br)c(O)c(CN(C)C)c12,8.99%,10.6%,12.1%,–,164%,52.2%,inactive,inactive,16.6 µM (active),–,–,–,–,–,–
COc1ccc(Cn2ccc3ccc(C(=O)NO)cc32)cc1,4.8%,13.4%,–,3.68%,250%,19.7%,inactive,–,13.2 µM (active),14.8 µM (active),11.8 µM (active),–,–,–,–
